# Laboratory results as given in the supplement of paper PMC11732987, “Enantioselective OTUD7B fragment discovery through chemoproteomics screening and high-throughput optimisation” (Communications Chemistry, 2025).
# A number with no mark means an inactive call.
# Key:
# Test in all cases: log2 ratio of Biotin-Ahx-Ub-VS probe labelling (compound/DMSO); higher = less target engagement, active = hit call of the paper (q ≤ 0.05, log2 ratio ≤ -1)
# Conditions in all cases: treatment time: 3 h
# [1] = compound: CN(Cc1cccc(Br)c1)C(=O)CCl
# How it was run: (§1)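 Compound at 50 or 200 µM, or DMSO, was applied for 3 h in triplicate to HEK293T lysate (495 µg per sample, Tris/CHAPS/IGEPAL buffer with protease inhibitors), after which Biotin-Ahx-Ub-VS was added at 0.5 µM final for 1 h. The labelled DUBs were pulled down with NeutrAvidin, digested with LysC and trypsin, and run by diaPASEF LC-MS/MS. Ratios are averaged base-two logs of compound over DMSO from median-normalised label-free quantities by unpaired t-test, counting only proteins with at least 2 unique peptides.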
# [2] = compound: CN(Cc1cccc(OCc2ccccc2C)c1)C(=O)CCl
# How it was run: as §1
# [3] = compound: CN(Cc1ccccc1)C(=O)CCl
# How it was run: as §1
# [4] = compound: COc1ccc(CN(C)C(=O)CCl)cc1
# How it was run: as §1
# [5] = compound: COc1cccc(CN(CCCc2ccccc2)C(=O)CCl)c1
# How it was run: as §1
# [6] = compound: ClCC(=O)N1CCc2cc(Cl)c(Cl)cc2C1
# How it was run: as §1
# [7] = compound: ClCC(=O)N1CCc2nc(ncc2C1)-c1ccccc1
# How it was run: as §1
# [8] = compound: ClCC(=O)N1CCc2nocc2C1
# How it was run: as §1
# [9] = compound: ClCC(=O)N1CCc2scc(Br)c2C1
# How it was run: as §1
# [10] = compound: ClCC(=O)NC(C1CCCC1)c1cccs1
# How it was run: as §1
# [11] = compound: ClCC(=O)NC1CCCc2ccccc12
# How it was run: as §1
# [12] = compound: ClCC(=O)NC1CCOc2ccc(Cl)cc12
# How it was run: as §1
# [13] = compound: ClCC(=O)NC1CCSc2ccccc12
# How it was run: as §1
# [14] = compound: ClCC(=O)N[C@H]1CCCc2ccccc12
# How it was run: as §1
# [15] = compound: Fc1ccc(N2CCN(c3nc4c(CN(C(CCl)=O)CC4)cn3)CC2)cc1.Cl.Cl
# How it was run: as §1
# UniProt Q93009, sequence (Q93009 whole entry, looked up): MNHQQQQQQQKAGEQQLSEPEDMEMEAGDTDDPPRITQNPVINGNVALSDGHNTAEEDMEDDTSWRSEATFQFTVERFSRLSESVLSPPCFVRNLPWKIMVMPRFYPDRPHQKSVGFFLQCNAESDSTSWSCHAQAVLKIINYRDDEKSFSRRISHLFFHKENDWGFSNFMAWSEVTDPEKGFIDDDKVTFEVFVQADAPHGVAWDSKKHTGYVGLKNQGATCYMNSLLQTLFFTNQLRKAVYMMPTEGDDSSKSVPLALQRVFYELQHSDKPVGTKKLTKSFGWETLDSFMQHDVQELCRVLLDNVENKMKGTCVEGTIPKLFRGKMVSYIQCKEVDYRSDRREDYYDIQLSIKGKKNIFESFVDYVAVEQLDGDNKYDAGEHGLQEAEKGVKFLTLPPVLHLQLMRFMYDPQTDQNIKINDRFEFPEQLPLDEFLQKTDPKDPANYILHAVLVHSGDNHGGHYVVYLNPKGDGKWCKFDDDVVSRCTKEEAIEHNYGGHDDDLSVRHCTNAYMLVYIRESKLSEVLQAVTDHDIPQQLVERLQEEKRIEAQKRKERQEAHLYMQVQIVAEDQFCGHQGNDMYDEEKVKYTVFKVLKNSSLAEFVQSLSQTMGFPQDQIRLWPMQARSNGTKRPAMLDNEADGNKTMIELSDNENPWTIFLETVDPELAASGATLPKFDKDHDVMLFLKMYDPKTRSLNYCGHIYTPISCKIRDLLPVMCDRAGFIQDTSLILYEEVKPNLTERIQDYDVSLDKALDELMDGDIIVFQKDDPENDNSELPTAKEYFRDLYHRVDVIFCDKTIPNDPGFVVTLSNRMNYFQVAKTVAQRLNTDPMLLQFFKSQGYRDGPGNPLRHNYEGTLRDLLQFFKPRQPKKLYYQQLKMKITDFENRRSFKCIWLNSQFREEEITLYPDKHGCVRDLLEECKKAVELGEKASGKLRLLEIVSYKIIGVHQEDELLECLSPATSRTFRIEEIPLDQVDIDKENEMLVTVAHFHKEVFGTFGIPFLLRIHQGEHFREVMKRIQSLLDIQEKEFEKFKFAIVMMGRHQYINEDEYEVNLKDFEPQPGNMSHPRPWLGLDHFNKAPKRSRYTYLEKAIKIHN
# UniProt Q8TE49, sequence (Q8TE49 whole entry): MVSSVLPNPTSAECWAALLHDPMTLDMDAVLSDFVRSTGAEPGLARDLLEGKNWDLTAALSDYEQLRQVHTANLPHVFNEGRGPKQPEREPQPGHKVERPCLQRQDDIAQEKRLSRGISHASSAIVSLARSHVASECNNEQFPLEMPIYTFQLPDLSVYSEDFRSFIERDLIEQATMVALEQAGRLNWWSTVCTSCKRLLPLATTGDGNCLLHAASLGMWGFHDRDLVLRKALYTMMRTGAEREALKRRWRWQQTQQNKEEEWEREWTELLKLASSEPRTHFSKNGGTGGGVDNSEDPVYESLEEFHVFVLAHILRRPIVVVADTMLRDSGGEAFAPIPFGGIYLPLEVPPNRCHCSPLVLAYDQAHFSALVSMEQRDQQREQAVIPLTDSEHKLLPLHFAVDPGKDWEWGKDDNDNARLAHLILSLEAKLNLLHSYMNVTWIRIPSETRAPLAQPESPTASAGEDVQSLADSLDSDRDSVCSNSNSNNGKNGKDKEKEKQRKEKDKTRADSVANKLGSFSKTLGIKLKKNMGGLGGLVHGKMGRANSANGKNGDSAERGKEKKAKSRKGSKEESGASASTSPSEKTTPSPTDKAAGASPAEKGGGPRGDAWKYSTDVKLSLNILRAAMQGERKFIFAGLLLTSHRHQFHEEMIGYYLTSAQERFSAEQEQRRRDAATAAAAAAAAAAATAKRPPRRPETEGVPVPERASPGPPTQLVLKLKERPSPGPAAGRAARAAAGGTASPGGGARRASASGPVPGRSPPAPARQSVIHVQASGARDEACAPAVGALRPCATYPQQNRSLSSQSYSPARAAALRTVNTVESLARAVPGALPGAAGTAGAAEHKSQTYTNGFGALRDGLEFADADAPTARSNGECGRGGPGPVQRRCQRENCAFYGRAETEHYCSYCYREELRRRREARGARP
# UniProt Q53GS9, sequence (Q53GS9 whole entry): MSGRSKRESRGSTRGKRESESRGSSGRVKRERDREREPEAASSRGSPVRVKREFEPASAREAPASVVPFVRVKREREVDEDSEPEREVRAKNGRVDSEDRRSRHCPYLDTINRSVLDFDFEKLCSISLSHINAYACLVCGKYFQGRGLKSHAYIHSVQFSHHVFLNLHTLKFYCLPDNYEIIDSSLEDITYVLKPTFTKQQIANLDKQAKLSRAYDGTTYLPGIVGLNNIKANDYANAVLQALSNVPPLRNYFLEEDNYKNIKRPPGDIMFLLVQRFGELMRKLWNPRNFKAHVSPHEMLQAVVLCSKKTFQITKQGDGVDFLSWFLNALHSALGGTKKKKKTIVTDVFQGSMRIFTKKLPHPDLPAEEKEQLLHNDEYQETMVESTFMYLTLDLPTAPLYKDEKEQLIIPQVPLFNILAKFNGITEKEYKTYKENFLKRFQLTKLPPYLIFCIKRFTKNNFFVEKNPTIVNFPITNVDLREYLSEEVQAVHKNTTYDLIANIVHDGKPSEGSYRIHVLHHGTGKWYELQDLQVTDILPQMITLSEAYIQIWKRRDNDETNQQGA
# UniProt P51665, sequence (P51665 whole entry): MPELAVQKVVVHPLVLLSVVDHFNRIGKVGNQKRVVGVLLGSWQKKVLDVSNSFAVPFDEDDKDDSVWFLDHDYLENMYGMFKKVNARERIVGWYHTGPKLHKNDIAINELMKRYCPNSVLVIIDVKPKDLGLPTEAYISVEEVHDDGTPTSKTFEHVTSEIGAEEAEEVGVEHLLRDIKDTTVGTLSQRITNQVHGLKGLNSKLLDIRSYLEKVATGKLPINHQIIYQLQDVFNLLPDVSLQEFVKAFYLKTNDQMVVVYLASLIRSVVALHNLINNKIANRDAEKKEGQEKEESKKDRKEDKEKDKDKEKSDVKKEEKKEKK
# UniProt Q96FW1, sequence (Q96FW1 whole entry): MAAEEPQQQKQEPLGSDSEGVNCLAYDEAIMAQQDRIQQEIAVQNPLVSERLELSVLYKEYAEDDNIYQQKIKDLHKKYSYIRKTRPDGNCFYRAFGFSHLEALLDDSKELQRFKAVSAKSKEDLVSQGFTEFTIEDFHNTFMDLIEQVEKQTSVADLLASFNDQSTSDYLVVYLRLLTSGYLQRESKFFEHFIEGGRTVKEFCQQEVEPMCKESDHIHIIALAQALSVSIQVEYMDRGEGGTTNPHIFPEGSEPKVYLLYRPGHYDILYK
Target,log2 ratio of Biotin-Ahx-Ub-VS probe labelling ([1]; compound concentration: 50uM),log2 ratio of Biotin-Ahx-Ub-VS probe labelling ([1]; compound concentration: 200uM),log2 ratio of Biotin-Ahx-Ub-VS probe labelling ([2]; compound concentration: 50uM),log2 ratio of Biotin-Ahx-Ub-VS probe labelling ([2]; compound concentration: 200uM),log2 ratio of Biotin-Ahx-Ub-VS probe labelling ([3]; compound concentration: 50uM),log2 ratio of Biotin-Ahx-Ub-VS probe labelling ([3]; compound concentration: 200uM),log2 ratio of Biotin-Ahx-Ub-VS probe labelling ([4]; compound concentration: 50uM),log2 ratio of Biotin-Ahx-Ub-VS probe labelling ([4]; compound concentration: 200uM),log2 ratio of Biotin-Ahx-Ub-VS probe labelling ([5]; compound concentration: 50uM),log2 ratio of Biotin-Ahx-Ub-VS probe labelling ([5]; compound concentration: 200uM),log2 ratio of Biotin-Ahx-Ub-VS probe labelling ([6]; compound concentration: 50uM),log2 ratio of Biotin-Ahx-Ub-VS probe labelling ([6]; compound concentration: 200uM),log2 ratio of Biotin-Ahx-Ub-VS probe labelling ([7]; compound concentration: 50uM),log2 ratio of Biotin-Ahx-Ub-VS probe labelling ([7]; compound concentration: 200uM),log2 ratio of Biotin-Ahx-Ub-VS probe labelling ([8]; compound concentration: 50uM),log2 ratio of Biotin-Ahx-Ub-VS probe labelling ([8]; compound concentration: 200uM),log2 ratio of Biotin-Ahx-Ub-VS probe labelling ([9]; compound concentration: 50uM),log2 ratio of Biotin-Ahx-Ub-VS probe labelling ([9]; compound concentration: 200uM),log2 ratio of Biotin-Ahx-Ub-VS probe labelling ([10]; compound concentration: 50uM),log2 ratio of Biotin-Ahx-Ub-VS probe labelling ([10]; compound concentration: 200uM),log2 ratio of Biotin-Ahx-Ub-VS probe labelling ([11]; compound concentration: 50uM),log2 ratio of Biotin-Ahx-Ub-VS probe labelling ([11]; compound concentration: 200uM),log2 ratio of Biotin-Ahx-Ub-VS probe labelling ([12]; compound concentration: 50uM),log2 ratio of Biotin-Ahx-Ub-VS probe labelling ([12]; compound concentration: 200uM),log2 ratio of Biotin-Ahx-Ub-VS probe labelling ([13]; compound concentration: 50uM),log2 ratio of Biotin-Ahx-Ub-VS probe labelling ([13]; compound concentration: 200uM),log2 ratio of Biotin-Ahx-Ub-VS probe labelling ([14]; compound concentration: 50uM),log2 ratio of Biotin-Ahx-Ub-VS probe labelling ([14]; compound concentration: 200uM),log2 ratio of Biotin-Ahx-Ub-VS probe labelling ([15]; compound concentration: 50uM),log2 ratio of Biotin-Ahx-Ub-VS probe labelling ([15]; compound concentration: 200uM)
PSMD7 (UniProt P51665),-1.92,0.377,0.204,-0.694,0.305,1.21,-0.346,2.6,0.459,0.335,-1.17,0.126,-0.153,0.514,0.812,0.83,0.689,0.149,0.0697,0.463,-5.4,-0.933,-1.46,0.606,0.408,0.0589,1.77,0.0535,-0.177,-1.73
USP39 (UniProt Q53GS9),0.105,-0.535,-0.137,0.0162,-0.0746,0.0651,0.011,-0.086,0.17,0.063,0.017,-0.298,0.044,0.117,-0.102,-0.0827,-0.0611,-0.272,0.165,0.014,-0.167,-0.109,-0.269,-0.2,-0.0242,-0.138,0.0198,-0.0406,0.0915,-0.109
OTUB1 (UniProt Q96FW1),0.0635,0.0164,-0.366,0.0592,-0.0602,-0.159,-0.0667,-0.232,-0.125,-0.389,0.182,-0.161,-0.0139,-0.309,-0.139,-0.129,0.0181,-0.0887,0.00867,-0.00015,-0.212,-0.0215,-0.31,-0.319,0.00122,-0.246,0.0292,-0.0965,0.0783,-0.137
USP7 (UniProt Q93009),-0.88,-1.84 (active),-0.769,-1.62 (active),-0.517,-1.2 (active),-0.358,-1.04 (active),-0.387,-1.22 (active),-1.57 (active),-2.52 (active),-0.461,-1.58 (active),-0.316,-0.618,-0.698,-2.08 (active),0.0363,-0.1,-0.0886,-0.205,-0.182,-0.301,0.0569,-0.25,0.0324,-0.432,-0.507,-1.83 (active)
UniProt Q8TE49,-0.52,-0.96,-0.844,-1.04,-0.139,-0.82,-0.245,-0.895,-0.508,-0.562,-0.0686,-1.89 (active),-0.422,-1.52 (active),-0.33,-2.04 (active),-0.0558,-1.81 (active),0.0953,-0.534,-1.68 (active),-2.58 (active),-0.472,-2.17 (active),-0.368,-2.26 (active),-2.07 (active),-2.92 (active),-0.151,-1.37 (active)
